NTR1 agonist: NTR1 (human) agonism. P30989. NTR1-U2OS beta-arrestin-GFP spot imaging, agonist mode. activation, % at 20 µM. 0.17% of 330,000 active;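 active = activation at or above 40% of the spot to cytoplasm intensity ratio, with at least 20 cells analyzed; inconclusive = wells under 20 cells, flagged as cytotoxic or low count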;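 note: 0% = DMSO without peptide and 100% = 100 nM NTR1 peptide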
GRK2 aptamer HTS: blocks RNA aptamer binding to human GRK2 | 0.59% of 330,000 active | inhibition of aptamer binding, % at 10 µM | bead flow cytometry, FAM-aptamer displacement from GRK2 | P25098;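 active = inhibition of aptamer binding above 40%, roughly 3 SD of noise, on plates passing a quality check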;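 note: median bead fluorescence of bound FAM aptamer so fluorescent compounds give negative values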
Beta2AR agonist: agonists of human beta-2 adrenergic receptor inducing internalization | response, % (test concentration not listed) | AID 504454 | 0.43% of 340,000 active | Am2.2-beta2AR cells, FAP receptor internalization, flow cytometry;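 active = response above a set limit, near 3 SD of response in nonfluorescent compounds, cut at about 42% in these data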
Target sequence (P07550 whole entry, looked up): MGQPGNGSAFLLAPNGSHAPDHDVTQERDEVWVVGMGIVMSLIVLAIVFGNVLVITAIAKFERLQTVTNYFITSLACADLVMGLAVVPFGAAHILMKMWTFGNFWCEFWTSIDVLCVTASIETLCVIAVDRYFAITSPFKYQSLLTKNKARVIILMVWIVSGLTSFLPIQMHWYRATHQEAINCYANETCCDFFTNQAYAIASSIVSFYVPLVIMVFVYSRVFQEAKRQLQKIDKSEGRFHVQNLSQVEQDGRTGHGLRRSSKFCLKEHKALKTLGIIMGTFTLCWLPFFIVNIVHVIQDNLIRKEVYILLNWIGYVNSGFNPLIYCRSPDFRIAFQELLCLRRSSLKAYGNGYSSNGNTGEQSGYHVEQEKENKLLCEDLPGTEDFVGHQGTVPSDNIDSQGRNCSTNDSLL
A1 inh: inhibitors of the anti-apoptotic protein A1, read as caspase activation; 0.066% of 330,000 active; caspase activation, % (test concentration not listed); MEF A1-2A-BIM cells, Caspase-Glo 3/7 luminescence, 3 h; percent of clofoctol response, vehicle zero;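 active = over half of replicate activation scores above 10%, or exactly half above 10 with the replicate mean above 10; inconclusive = replicate mean below 10 yet half the replicates above 10; inactive = over half of replicates below 10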
VLA-4 inh: inhibition in a human VLA-4 binding assay; P13612; VLA-4 expressing cells, ligand binding flow cytometry; inhibition, % (about 7 µM as worked out from the volumes in the protocol); 0.2% of 330,000 active; AID 2557; in the data active = inhibition above about 50%
GRK2 CP1: confirmation of human GRK2 inhibitors displacing RNA aptamer | shares compounds with GRK2 aptamer HTS | bead-bound GRK2, FAM-aptamer displacement, flow cytometry | aptamer displacement, % at 10 µM | 4% of 2,000 active | AID 504451;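 active = aptamer displacement above 40%, near three times the noise of non-fluorescent compounds, on plates passing quality checks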;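 note: negative values mostly reflect intrinsic compound fluorescence rather than true enhancement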
Aptamer quench: fluorescent aptamer quenching in GRK2 counter-screen dose response; shares compounds with GRK2 aptamer HTS; Fluorescent RNA aptamer beads, flow cytometry; active compounds read high; fluorescence change (kMESF span), kMESF (test concentration not listed); 110 tested, under 10 active; AID 504521;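 active = compounds whose bead fluorescence drops by more than 37 kMESF across the dose range, marking them as dye quenchers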
Aptamer quench SP: quenches fluorescent RNA aptamer, GRK2 hit artifact | shares compounds with GRK2 aptamer HTS | Carboxyfluorescein RNA aptamer on beads, flow cytometry quenching; active compounds read low | fluorescence response (% of DMSO), % at 10 µM | 2,000 tested, under 10 active | AID 504580;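 active = compounds that quench the bead-bound fluorescent RNA probe, cutting fluorescence to under half of the solvent control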;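 note: counterscreen run without GRK2 so only probe quenching by compound is measured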
GRK2 CP2: human GRK2 inhibition confirmation, cherry pick 2; AID 504782; inhibition of aptamer binding, % at 10 µM; 360 tested, under 10 active; bead-bound GRK2, FAM-aptamer displacement, flow cytometry; shares compounds with GRK2 aptamer HTS;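 active = inhibition of aptamer binding above 40%, about triple the noise seen with nonglowing compounds, on plates passing quality control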;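 note: negative values mostly come from compounds that fluoresce themselves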
Aptamer quench3: aptamer fluorescence quenching in GRK2 counter-screen dose response | shares compounds with GRK2 aptamer HTS | change in fluorescence (kMESF span), kMESF (concentration not given with the values) | 25 tested, under 10 active | Streptavidin beads, FAM-RNA aptamer fluorescence quenching, flow cytometry | AID 504819;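 active = compounds quenching the bead-bound labeled aptamer, with fluorescence dropping by more than 37 kMESF over the dose range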
FAM quench SP: counter-screen for GRK2 binding hits: quenchers of fluorescent RNA aptamer | shares compounds with GRK2 aptamer HTS | 360 tested, under 10 active | fluorescence response vs DMSO, % at 10 µM | carboxyfluorescein RNA aptamer beads, flow cytometry quenching; active compounds read low;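 active = response vs DMSO under 50%, meaning signal dropped by over half, treated as fluorescence quencher; inconclusive = no clear call, values can overlap the other calls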;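 note: labelled aptamer on streptavidin beads without GRK2 as a quench counter-screen; 100% = bead fluorescence of DMSO wells and lower means quenching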
FAM quench PS1: quenches fluorescent RNA aptamer, GRK2 hit artifact | fluorescence ratio to DMSO, % at 11.1 µM | shares compounds with GRK2 aptamer HTS | 35 tested, under 10 active | Bead-bound FAM RNA aptamer fluorescence quenching, flow cytometry; active compounds read low;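 active = compounds that dim the fluorescent label, raw bead signal shifting by over 33 units between lowest and highest dose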
* = called active by the depositor; ? = inconclusive; . = no result shown. An excerpt weighted towards active compounds, which were near 1.3% of everything screened.

SMILES	NTR1 agonist	GRK2 aptamer HTS	Beta2AR agonist	A1 inh	VLA-4 inh	GRK2 CP1	Aptamer quench SP	others
Nc1ccc2nc(-c3ccc(-c4nc5ccc(N)cc5[nH]4)cc3)[nH]c2c1	-1	85*	.	0	4	-24	101
Cc1ccc(-c2cnc3ccccc3n2)cc1C	3	0	-10	-14	2	2	101
Cc1cc2ccccc2n1CCNC(=O)C(C)Oc1ccccc1 (stereo unspecified)	-3	85*	9	0	-12	28	97	Aptamer quench=-120;FAM quench PS1=101
O=C(c1ccc(-c2ccccc2Cl)o1)N1CCN(S(=O)(=O)c2cccs2)CC1	17	0	-8	1	-3	.	.
Cc1ccc(S(=O)(=O)c2nc(-c3ccccc3F)oc2N2CC(C)OC(C)C2)cc1 (stereo unspecified)	2	3	-3	0	-1	.	.
COc1cccc(N=Cc2nc(-c3ccccc3)oc2OC(C)=O)c1	3	0	-5	2	3	.	.
Cc1ccc(CC(=O)NNC(=O)c2ccncc2)cc1C	2	2	0	0	3	.	.
CC(NC(=O)C1CCCN(S(=O)(=O)N2CCOCC2)C1)c1ccccc1 (stereo unspecified)	1	2	5	0	4	-1	95
O=C(CSc1nc2ccccc2[nH]1)Nc1ccc(N2CCOCC2)cc1	0	2	-4	0	-11	.	.
O=C(NC1CCCCC1)c1cc(S(=O)(=O)N2CCCCC2)ccc1N1CCOCC1	2	42*	9	0	-2	-2	102
CC(C)C(=O)N[C@H]1CCC2C3CC=C4C[C@@H](O)CC[C@]4(C)C3CC[C@@]21C (stereo partly specified)	3	0	-5	1	12	.	.
Cc1nnc(NC(=O)CCS(=O)(=O)c2ccccc2)s1	13	9	-5	1	10	2	100
CCN(CC)CCNC(=O)CNC(=O)c1nn(-c2ccc(OC)c(OC)c2)c(=O)c2ccccc12	-2	0	-5	0	12	1	99
O=C(c1ccc(=O)oc1)N1CCOCC1	-1	87*	2	0	2	35	110
CCCc1cc(=O)[nH]c(SCC(=O)Nc2ccc(Cl)c(S(=O)(=O)N3CCOCC3)c2)n1	-2	4	4	.	2	.	.
COc1ccc(C(=O)NNC(=O)c2ccc3ccccc3n2)cc1	3	0	8	-1	2	.	.
COc1ccc(CCNC(=O)CCS(=O)(=O)c2ccc(Br)cc2)cc1OC	4	20	7	0	6	13	95	Aptamer quench=7.4;FAM quench PS1=100
O=C(CCS(=O)(=O)c1ccc(Br)cc1)NCc1ccc(F)cc1	0	87*	0	1	18	.	.	GRK2 CP2=54*;Aptamer quench3=0.5;FAM quench SP=102
O=C1c2cccc3c([N+](=O)[O-])ccc(c23)C(=O)N1O	2	56*	-59	2	-160	-6	97
CCC1Sc2ccc(S(=O)(=O)CCC(=O)N3CCc4ccccc43)cc2NC1=O (stereo unspecified)	1	57*	4	0	5	3	97	GRK2 CP2=1;FAM quench SP=104
Cc1ccc(Cn2nc(C)c(C(=O)NCC(c3cccs3)N3CCOCC3)c2Cl)cc1 (stereo unspecified)	-1	0	7	0	-23	.	.
CCN(CC(=O)Nc1ccccc1OC)C(=O)CC1CCCC1	0	3	-10	0	-2	.	.
Cc1cccc(C)c1NC(=S)NNc1ncc(C(F)(F)F)cc1Cl	2	48*	3	0	4	-1	99
O=C(NC1CCOC1=O)c1ccccc1 (stereo unspecified)	.	.	0	.	.	.	.
C(COC1CC2CC1C1C2CC2OC21)OC1CC2CC1C1C2CC2OC21 (stereo unspecified)	.	.	-11	.	.	.	.
SMILES	NTR1 agonist	GRK2 aptamer HTS	Beta2AR agonist	A1 inh	VLA-4 inh	GRK2 CP1	Aptamer quench SP	others
Cc1ccc(NC(=O)CSC2=C(C#N)C(c3ccco3)C3=C(CCCC3=O)N2)cc1 (stereo unspecified)	-3	57*	2	-3	-7	0	94
COc1ccc(NC(=O)C2CCN(C(=O)c3ccccc3)CC2)cc1OC	1	0	0	1	4	.	.
C/C=C(\C)C(=O)OC1CC(C)(C)C[C@H]2C3=CC[C@@H]4[C@@]5(C)CCC(O[C@@H]6O[C@@H](C(=O)O)[C@@H](O)C(O[C@@H]7OC[C@H](O)[C@@H](O)[C@@H]7O[C@@H]7OC(CO)C(O)[C@@H](O)[C@@H]7O)C6O[C@@H]6OC(CO)C(O)C(O)C6O)[C@@](C)(CO)[C@@H]5CC[C@]4(C)[C@]3(C)CC(O)[C@@]12CO (stereo partly specified)	0	2	-2	0	7	.	.
Cn1c(SCc2ccc(Cl)cc2)nnc1C1CC1	0	1	-9	0	-2	.	.
CCc1nnc(NC(=O)CSc2nnc(-c3ccc(O)cc3)n2C)s1	0	37	1	0	10	-5	102
CC1CC(=Cc2ccc([N+](=O)[O-])cc2)C(=O)O1 (stereo unspecified)	.	.	-7	.	.	.	.
CC1(C)CC(=O)C(C(C2=C(O)CC(C)(C)CC2=O)c2ccco2)C(=O)C1 (stereo unspecified)	1	94*	8	-1	6	-1	104
Cc1ccn2c(NC3CCCCC3)c(-c3cccc(-c4cccc(Cl)c4)c3)nc2c1	10	15	23	1	-14	.	.
CCC1(c2ccccc2)NC(=O)N(CC(=O)N(C)Cc2ccccc2)C1=O (stereo unspecified)	-1	0	1	1	11	.	.
CCN(CC(=O)Nc1ccc(NC(C)=O)cc1)C(=O)CN1C(=O)NC(C)(c2ccc3ccccc3c2)C1=O (stereo unspecified)	.	.	-4	.	.	.	.
Cc1ccc(C)c(S(=O)(=O)NCc2ccc(C(=O)N3CCCCC3C)cc2)c1 (stereo unspecified)	4	52*	1	0	.	2	93

Assay outcomes as filed in PubChem BioAssay.
